Records with an inconclusive call do not appear. Calls of active or inactive are those of the source. Unless noted, calls follow the shape of the dose curve; as a rule, active = well fitted curve in the direction sought with a large enough effect; inconclusive = small, poorly fitted or top-dose-only effect, or another doubt; inactive = no such curve, though single readings can be large; an effect the other way counts as inactive or inconclusive.
Assays:
[1] = target: Lysosomal acid glucosylceramidase (Homo sapiens) (UniProt P04062); experiment: Glucocerebrosidase-p2 (AID 348; in the data active = potency below about 10 µM; also: potency is read from the fitted curve at half-maximal effect); settings: purified GBA, blue fluorogenic substrate, 40 min
Sequence of Lysosomal acid glucosylceramidase (Homo sapiens) (P04062 whole entry, looked up): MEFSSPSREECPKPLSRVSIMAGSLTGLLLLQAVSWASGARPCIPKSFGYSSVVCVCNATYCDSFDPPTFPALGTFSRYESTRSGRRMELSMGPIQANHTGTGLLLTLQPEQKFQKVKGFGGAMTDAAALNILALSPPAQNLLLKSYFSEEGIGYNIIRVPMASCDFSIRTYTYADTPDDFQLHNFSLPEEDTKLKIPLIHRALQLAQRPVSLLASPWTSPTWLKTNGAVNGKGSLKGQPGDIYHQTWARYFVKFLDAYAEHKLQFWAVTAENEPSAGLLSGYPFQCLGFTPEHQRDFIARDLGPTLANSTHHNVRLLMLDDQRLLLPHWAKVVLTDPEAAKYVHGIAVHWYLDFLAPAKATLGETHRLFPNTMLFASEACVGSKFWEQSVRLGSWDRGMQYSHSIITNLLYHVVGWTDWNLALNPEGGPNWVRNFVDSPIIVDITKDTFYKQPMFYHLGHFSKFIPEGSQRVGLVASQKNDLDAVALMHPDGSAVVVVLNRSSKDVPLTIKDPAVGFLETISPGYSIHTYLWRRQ
Outline: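 Compounds titrated from 0.6 nM upwards against 0.2 nM enzyme in pH 5.9 citric acid/KH2PO4, taurocholate, tween-20; blue fluorogenic substrate 80 uM, 40 min room temperature, stopped and read Ex 365/Em 440 for AC50.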

[2] = AP1 Signaling Pathway (AID 357; active = well fitted curve in either direction with a large enough effect, not every such curve was filed as active;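 also: ME-180 reporter cells stimulated with EGF at its EC50 level; % is scaled to controls: 0 for no effect and ±100 for the full control effect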); settings: ME-180 AP-1-bla reporter, EGF-induced, beta-lactamase ratio, 5 h; at 7.69 µM (top of the series) unless noted
Outline: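 Titration-series screen for positive or negative modulators of EC50 EGF-induced signaling in ME-180 cells carrying an AP-1-driven beta-lactamase reporter. After 5 hours at 37 degrees Celsius, CCF4 460nm/530nm emission ratio gave %Activity; AC50 values derived.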

[3] = NFAT Signaling Pathway (AID 444; active = well fitted curve in either direction with a large enough effect, not every such curve was filed as active;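 also: carbachol stimulus at about its EC50 of 1 µM final; % is scaled to controls: 0 for no effect and ±100 for the full control effect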); settings: Jurkat NFAT-bla M1, carbachol, beta-lactamase ratio, 5 h; at 7.69 µM (top of the series) unless noted
Outline: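 Read-out: CCF4 FRET ratio (460 nm/530 nm) after 1 h RT dye loading, used for %activity and AC50 from titration series. Cells: Jurkat NFAT-β-lactamase/M1 line, treated with compound plus 1 uM carbachol for 5 h, 37 °C.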

[4] = Stat Signaling Pathway (AID 446; active = well fitted curve in either direction with a large enough effect, not every such curve was filed as active;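 also: ME-180 cervical cancer cells given 40 pM IL-6 alongside compound; SIE-controlled beta-lactamase reporter measured as 460/530 nm FRET emission ratio; % is scaled to controls: 0 for no effect and ±100 for the full control effect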); settings: ME-180 SIE beta-lactamase reporter, IL-6 stimulated, 5 h; at 7.69 µM (top of the series) unless noted
Outline: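 Screening format detects activators and inhibitors alike: ME-180 SIE-bla cells stimulated at 40 pM IL-6 for 5 hrs with compound, then dual-emission beta-lactamase read at 405 nm excitation.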

[5] = target: Glucocorticoid receptor (Homo sapiens) (UniProt P04150); experiment: GR-GFP Redistribution (AID 450;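 active = compounds whose dose series gives a full or clear partial fitted curve of increased nuclear translocation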; also: potency is read from the fitted curve at half-maximal effect); settings: U2OS GR-GFP nuclear translocation, laser cytometry, 2 h
Sequence of Glucocorticoid receptor (Homo sapiens) (P04150 whole entry, looked up, the tested form may be a part): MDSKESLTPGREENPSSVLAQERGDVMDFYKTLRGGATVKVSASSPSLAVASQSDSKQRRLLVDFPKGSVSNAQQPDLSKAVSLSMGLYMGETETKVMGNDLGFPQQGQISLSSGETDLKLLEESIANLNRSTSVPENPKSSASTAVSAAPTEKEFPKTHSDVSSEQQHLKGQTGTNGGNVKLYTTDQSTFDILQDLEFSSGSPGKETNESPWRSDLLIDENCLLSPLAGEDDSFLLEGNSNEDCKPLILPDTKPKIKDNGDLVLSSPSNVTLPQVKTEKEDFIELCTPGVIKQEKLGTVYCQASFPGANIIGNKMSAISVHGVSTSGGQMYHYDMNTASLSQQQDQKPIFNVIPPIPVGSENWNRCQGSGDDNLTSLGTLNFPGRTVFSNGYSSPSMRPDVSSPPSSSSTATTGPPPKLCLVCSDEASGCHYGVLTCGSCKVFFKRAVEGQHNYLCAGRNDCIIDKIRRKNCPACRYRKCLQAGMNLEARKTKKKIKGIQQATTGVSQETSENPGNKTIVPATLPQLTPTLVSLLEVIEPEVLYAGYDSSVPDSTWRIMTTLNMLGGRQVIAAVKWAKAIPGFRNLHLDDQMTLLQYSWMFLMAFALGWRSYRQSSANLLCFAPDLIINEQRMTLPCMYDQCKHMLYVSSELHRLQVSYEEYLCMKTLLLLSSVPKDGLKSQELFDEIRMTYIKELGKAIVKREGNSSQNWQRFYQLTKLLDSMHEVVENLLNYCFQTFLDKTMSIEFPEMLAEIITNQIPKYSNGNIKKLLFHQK

[6] = target: Glucocorticoid receptor (Homo sapiens) (UniProt P04150); experiment: GR-EFC Redistribution (AID 451; calls by dose curve; also: potency is read from the fitted curve at half-maximal effect); settings: CHO-K1 GR-EFC translocation, beta-gal luminescence, 2 h
Outline: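 Translocation of GR-ED fusion to nuclear EA restores b-gal, read by luminescence after 1 h room-temperature detection. Engineered CHO-K1 biosensor cells, 1,000/well, exposed 2 h at 37 C to titrations up to 46 uM final.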

[7] = target: Mitogen-activated protein kinase 10 (Mus musculus) (UniProt Q61831); experiment: JNK3 AlphaScreen Assay (AID 530; active = well fitted curve in either direction with a large enough effect, not every such curve was filed as active;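 also: kinase came from lysate of stimulated human HepG2 cells; signal reports phosphorylation of biotinylated GST-cJun 1-79 at Ser73 with 10 µM ATP; % is scaled to controls: 0 for no effect and ±100 for the full control effect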); settings: JNK3 lysate, c-Jun phosphorylation; series mostly up to 57.1 µM
Outline: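 Compound titrations were preincubated 15 minutes at room temperature with substrate, antibody and pre-activated JNK3-containing HepG2 lysate. Reactions were started with 10 uM ATP and stopped with EDTA-containing bead buffer for AlphaScreen detection.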

[8] = target: Dual specificity protein kinase CLK4 (Homo sapiens) (UniProt Q9HAZ1); experiment: qHTS Assay for Inhibitors of CDC-like Kinase 4 (Kinase-Glo Assay) (AID 1770); settings: recombinant Clk4, Kinase-Glo ATP depletion luminescence; series mostly up to 66.7 µM; also: nearly all actives have a fitted effect of over 65% in size; also: potency is read from the fitted curve at half-maximal effect
Sequence of Dual specificity protein kinase CLK4 (Homo sapiens) (Q9HAZ1 whole entry, looked up): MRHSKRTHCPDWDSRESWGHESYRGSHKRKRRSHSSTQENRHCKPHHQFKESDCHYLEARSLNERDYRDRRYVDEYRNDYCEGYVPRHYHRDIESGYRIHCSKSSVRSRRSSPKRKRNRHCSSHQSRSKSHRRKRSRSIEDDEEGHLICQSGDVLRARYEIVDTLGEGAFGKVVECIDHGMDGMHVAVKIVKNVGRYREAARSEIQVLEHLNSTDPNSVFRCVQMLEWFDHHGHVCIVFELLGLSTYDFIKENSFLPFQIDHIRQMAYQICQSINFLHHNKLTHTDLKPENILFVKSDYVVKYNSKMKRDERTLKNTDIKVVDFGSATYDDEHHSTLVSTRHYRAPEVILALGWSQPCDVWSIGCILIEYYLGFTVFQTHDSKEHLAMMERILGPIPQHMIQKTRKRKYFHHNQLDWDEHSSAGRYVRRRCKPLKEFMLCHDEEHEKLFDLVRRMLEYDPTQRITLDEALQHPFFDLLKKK
Outline: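 Recombinant human Clk4 (25 nM) phosphorylated RS repeat peptide (100 uM) with 1 uM ATP in Tris pH 7.5/MgCl2/EGTA/DTT/Triton buffer for 4.5 h at room temperature. Residual ATP was quantified by Kinase-Glo luciferase luminescence.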

[9] = target: Dual specificity protein kinase CLK4 (Homo sapiens) (UniProt Q9HAZ1); experiment: qHTS Assay for Inhibitors of CDC-like Kinase 4 (ADP-Glo Assay) (AID 1771); settings: recombinant CLK4, ADP-Glo luminescence; series mostly up to 80 µM; also: nearly all actives have a fitted effect of over 70% in size; also: potency is read from the fitted curve at half-maximal effect
Outline: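 Luminescence from ADP-Glo reports ADP produced by 25 nM Clk4 acting on 100 uM RS repeat peptide with 1 uM ATP over 1 hr at room temperature; residual ATP is depleted before ADP is converted to ATP for detection.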

[10] = target: Dual specificity protein kinase CLK4 (Homo sapiens) (UniProt Q9HAZ1); experiment: qHTS Assay for Inhibitors of CDC-like Kinase 4 (ADP-FP Assay) (AID 1795); settings: Transcreener ADP fluorescence polarization; series mostly up to 50 µM; also: nearly all actives have a fitted effect of over 60% in size; also: potency is read from the fitted curve at half-maximal effect
Outline: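 Recombinant human Clk4 (6.25 nM) phosphorylated RS repeat peptide (100 uM) with 1 uM ATP in Tris pH 7.5/MgCl2/EGTA/DTT/Triton buffer for one hour. ADP was quantified by Transcreener competitive fluorescence polarization against an ADP calibration curve.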

[11] = target: Ubiquitin carboxyl-terminal hydrolase 1 (Homo sapiens) (UniProt O94782); experiment: Inhibitors of USP1/UAF1: Pilot qHTS (AID 504865); settings: purified USP1/UAF1, Ub-rhodamine cleavage fluorescence; series mostly up to 54.9 µM;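 also: rhodamine fluorescence freed from ubiquitin-rhodamine substrate followed over time; top concentration of the series differs between compounds; % is scaled to controls: 0 for no effect and ±100 for the full control effect; nearly all actives have a fitted effect of over 35% in size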
Sequence of Ubiquitin carboxyl-terminal hydrolase 1 (Homo sapiens) (O94782 whole entry, looked up): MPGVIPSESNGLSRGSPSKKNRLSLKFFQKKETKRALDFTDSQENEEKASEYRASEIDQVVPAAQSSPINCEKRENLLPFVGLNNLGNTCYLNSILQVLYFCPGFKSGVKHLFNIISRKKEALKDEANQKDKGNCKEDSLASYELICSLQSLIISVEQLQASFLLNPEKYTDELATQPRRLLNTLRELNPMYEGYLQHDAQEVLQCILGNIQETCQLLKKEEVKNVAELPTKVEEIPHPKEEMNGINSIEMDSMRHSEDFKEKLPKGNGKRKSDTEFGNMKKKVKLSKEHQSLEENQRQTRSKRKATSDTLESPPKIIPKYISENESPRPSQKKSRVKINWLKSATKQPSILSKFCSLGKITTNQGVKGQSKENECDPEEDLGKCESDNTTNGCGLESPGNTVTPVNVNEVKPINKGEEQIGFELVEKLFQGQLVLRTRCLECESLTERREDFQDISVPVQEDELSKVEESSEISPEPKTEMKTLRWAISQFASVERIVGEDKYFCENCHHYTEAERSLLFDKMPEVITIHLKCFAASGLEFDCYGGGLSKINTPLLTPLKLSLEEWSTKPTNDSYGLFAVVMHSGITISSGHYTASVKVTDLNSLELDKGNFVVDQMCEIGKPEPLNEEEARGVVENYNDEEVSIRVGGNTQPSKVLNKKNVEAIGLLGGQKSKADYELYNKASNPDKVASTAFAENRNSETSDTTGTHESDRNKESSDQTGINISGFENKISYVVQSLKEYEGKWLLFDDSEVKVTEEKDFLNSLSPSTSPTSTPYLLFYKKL
Outline: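 USP1/UAF1 complex (1nM) preincubated with compound 15 min at room temperature, then Ub-Rho substrate (150nM final) added. Fluorescence read kinetically at 480/540 nm, 6 reads every 60 seconds. Buffer: 50mM HEPES pH 7.8, 0.5mM EDTA, 0.1 mg/ml BSA, 1mM TCEP, 0.01% Tween-20.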

[12] = Primary qHTS for small molecule stabilizers of the endoplasmic reticulum resident proteome: Secreted ER Calcium Modulated Protein (SERCaMP) assay (AID 1508630); settings: SH-SY5Y GLuc-SERCaMP (Gaussia luciferase released on ER calcium loss) secretion, thapsigargin, luminescence; series mostly up to 38.4 µM; also: % is scaled to controls: 0 for no effect and ±100 for the full control effect
Outline: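 GLuc-SERCaMP-expressing SH-SY5Y cells, pretreated 16 h with compound, are challenged with thapsigargin to empty ER calcium stores; after 4 h, coelenterazine is added directly to the medium and luminescence is imaged.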

[13] = target: 3',5'-cyclic-AMP phosphodiesterase 4B (Homo sapiens) (UniProt Q07343); experiment: qHTS Assay for Inhibitors of PDE-IV (AID 607; active = well fitted activation curve with a large enough effect in the main read-out, with a control signal flat, not every such curve was filed as active; also: % of control where 0% means no effect); settings: HEK293 ACTOne CNG channel cells, membrane potential fluorescence; series mostly up to 22.9 µM
Sequence of 3',5'-cyclic-AMP phosphodiesterase 4B (Homo sapiens) (Q07343 whole entry, looked up): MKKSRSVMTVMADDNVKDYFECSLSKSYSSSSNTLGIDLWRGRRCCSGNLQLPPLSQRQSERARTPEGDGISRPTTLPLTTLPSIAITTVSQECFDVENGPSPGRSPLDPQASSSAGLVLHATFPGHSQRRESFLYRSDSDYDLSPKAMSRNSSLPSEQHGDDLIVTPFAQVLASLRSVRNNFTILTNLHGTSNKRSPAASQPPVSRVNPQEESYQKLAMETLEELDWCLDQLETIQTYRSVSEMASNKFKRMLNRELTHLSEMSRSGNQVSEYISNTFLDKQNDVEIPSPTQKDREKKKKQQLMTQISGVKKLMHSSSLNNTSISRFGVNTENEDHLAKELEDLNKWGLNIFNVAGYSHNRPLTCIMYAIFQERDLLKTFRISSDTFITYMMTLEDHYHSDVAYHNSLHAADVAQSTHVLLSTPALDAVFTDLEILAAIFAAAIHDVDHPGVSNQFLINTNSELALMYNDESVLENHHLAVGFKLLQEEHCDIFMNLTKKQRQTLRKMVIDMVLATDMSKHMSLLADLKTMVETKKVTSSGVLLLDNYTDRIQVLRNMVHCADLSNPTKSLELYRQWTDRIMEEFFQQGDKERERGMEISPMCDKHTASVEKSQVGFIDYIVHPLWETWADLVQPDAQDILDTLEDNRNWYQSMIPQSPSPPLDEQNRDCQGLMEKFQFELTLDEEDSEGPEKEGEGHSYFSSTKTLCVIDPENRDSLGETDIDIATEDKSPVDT
Outline: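 The readout is membrane depolarisation from a cAMP-sensing CNG channel, detected with a potential dye at ex 535/em 590. Cells were HEK293-derived (endogenous PDE-IV) at 1000 cells/well, titrated up to 22.9 uM final.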

[14] = target: Cytochrome P450 1A2 (Homo sapiens) (UniProt P05177); experiment: p450-cyp1a2 (AID 410; calls by dose curve; also: potency is read from the fitted curve at half-maximal effect); settings: recombinant CYP1A2, luciferin-ME demethylation, luminescence; series mostly up to 57 µM
Sequence of Cytochrome P450 1A2 (Homo sapiens) (P05177 whole entry, looked up): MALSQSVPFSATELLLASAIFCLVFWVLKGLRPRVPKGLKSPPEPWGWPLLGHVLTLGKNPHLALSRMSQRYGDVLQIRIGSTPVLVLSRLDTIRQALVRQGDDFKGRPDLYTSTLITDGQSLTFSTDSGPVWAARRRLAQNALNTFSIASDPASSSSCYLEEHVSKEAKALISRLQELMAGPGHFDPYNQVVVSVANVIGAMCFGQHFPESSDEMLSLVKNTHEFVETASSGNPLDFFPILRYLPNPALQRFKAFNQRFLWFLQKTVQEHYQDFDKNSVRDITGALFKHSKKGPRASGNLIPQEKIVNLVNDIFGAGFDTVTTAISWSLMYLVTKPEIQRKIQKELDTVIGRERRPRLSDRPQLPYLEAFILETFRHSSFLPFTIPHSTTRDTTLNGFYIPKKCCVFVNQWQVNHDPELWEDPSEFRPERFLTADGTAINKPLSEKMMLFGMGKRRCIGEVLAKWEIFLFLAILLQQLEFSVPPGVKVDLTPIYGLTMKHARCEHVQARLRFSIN
Outline: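 Luminescent readout of luciferin formed from Luciferin-ME by human CYP1A2; data normalized against complete inhibition by 57 uM furafylline. Enzyme 20nM, substrate 100uM at Km, 100mM KPO4 buffer, 60 min reaction at room temperature.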

[15] = target: Cytochrome P450 3A4 (Homo sapiens) (UniProt P08684); experiment: qHTS Assay for Inhibitors and Substrates of Cytochrome P450 3A4 (AID 884); settings: recombinant CYP3A4, Luciferin-PPXE luminescence; series mostly up to 57.1 µM; also: potency is read from the fitted curve at half-maximal effect; nearly all actives have a fitted effect of over 50% in size
Sequence of Cytochrome P450 3A4 (Homo sapiens) (P08684 whole entry, looked up): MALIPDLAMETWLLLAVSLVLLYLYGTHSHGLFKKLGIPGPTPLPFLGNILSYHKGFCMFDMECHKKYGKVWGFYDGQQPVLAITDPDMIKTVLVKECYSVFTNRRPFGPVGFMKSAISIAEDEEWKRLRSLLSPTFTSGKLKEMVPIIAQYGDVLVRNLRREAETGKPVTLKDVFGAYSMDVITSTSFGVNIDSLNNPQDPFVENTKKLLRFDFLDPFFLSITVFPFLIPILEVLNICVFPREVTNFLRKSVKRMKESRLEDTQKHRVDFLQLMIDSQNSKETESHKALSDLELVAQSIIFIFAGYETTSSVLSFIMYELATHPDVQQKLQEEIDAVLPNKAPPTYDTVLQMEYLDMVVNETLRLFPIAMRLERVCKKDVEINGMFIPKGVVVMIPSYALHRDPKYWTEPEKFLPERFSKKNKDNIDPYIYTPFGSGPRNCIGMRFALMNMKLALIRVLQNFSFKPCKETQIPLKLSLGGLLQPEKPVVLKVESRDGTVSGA
Outline: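 20 nM human CYP3A4 with 25 uM Luciferin-PPXE (at KM) in 200 mM KPO4, preincubated 10 min with compound; NADPH regeneration started a 60 min RT reaction. Luciferin detected by luminescence, normalized to 57 uM ketoconazole as full inhibition.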

[16] = target: Cytochrome P450 3A4 (Homo sapiens) (UniProt P08684); experiment: qHTS Assay for Activators of Cytochrome P450 3A4 (AID 885); settings: recombinant CYP3A4, Luciferin-PPXE luminescence, 60 min; series mostly up to 57.1 µM; also: nearly all actives have a fitted effect of over 65% in size
Outline: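 Steps: enzyme/substrate mix dispensed; compound added, 10 min RT; NADPH regeneration solution added, 60 min RT; luciferin detection buffer stops reaction; 20 min later luminescence measured.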

[17] = target: Cytochrome P450 2C19 (Homo sapiens) (UniProt P33261); experiment: qHTS Assay for Inhibitors and Substrates of Cytochrome P450 2C19 (AID 899); settings: recombinant CYP2C19, luciferin-H EGE luminescence; series mostly up to 57.1 µM; also: potency is read from the fitted curve at half-maximal effect; nearly all actives have a fitted effect of over 60% in size
Sequence of Cytochrome P450 2C19 (Homo sapiens) (P33261 whole entry, looked up): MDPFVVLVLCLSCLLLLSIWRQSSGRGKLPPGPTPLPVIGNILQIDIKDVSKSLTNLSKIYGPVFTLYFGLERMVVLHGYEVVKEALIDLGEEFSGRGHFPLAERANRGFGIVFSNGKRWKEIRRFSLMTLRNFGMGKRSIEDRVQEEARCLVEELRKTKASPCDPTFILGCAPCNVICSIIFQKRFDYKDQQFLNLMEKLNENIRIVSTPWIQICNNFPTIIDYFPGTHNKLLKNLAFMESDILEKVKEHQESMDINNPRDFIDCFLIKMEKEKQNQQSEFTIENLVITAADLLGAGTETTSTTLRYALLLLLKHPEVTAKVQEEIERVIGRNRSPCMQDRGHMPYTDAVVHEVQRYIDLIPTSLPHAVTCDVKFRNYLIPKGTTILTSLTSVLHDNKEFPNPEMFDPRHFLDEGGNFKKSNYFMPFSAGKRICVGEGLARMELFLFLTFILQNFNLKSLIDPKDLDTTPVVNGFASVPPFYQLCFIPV
Outline: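 Luminescence readout of luciferin formed from 10uM Luciferin-H EGE (KM level) by 5 nM CYP2C19 in 50mM KPO4. 60 min NADPH-driven reaction at 37C after 10 min compound preincubation; data scaled to 57uM ketoconazole inhibition.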

COc1cccc(Cn2c(=O)c(CCc3ccccc3)nc3cnc(N4CCOCC4)nc32)c1
inactive: Potency [1] > 11.4 µM | activity change, negative = inhibition [2] 0.275% | activity change, negative = inhibition [3] -19.1% | activity, negative = inhibition [4] -8.53% | Potency [5] > 9.22 µM | Potency [6] > 46 µM | Potency [7] | Potency [8] | Potency [9] | Potency [10] | Potency [11] | outcome [12]

c1cncc(-c2nc(-n3ccnc3)c3ccccc3n2)c1
inactive: Potency [1] > 11.4 µM | activity change, negative = inhibition [2] 14.5% | activity change, negative = inhibition [3] 8.3% | activity, negative = inhibition [4] -3.82% | Potency [5] > 46 µM | Potency [6] > 46 µM | Potency [7] | Potency [13] | Potency [11] | outcome [12]
active: Potency [8] 11.2 µM | Potency [9] 11.2 µM | Potency [10] 12.6 µM

COCCn1c(=O)c(CCc2ccccc2)nc2cnc(N3CCOCC3)nc21
inactive: Potency [1] > 11.4 µM | activity change, negative = inhibition [2] -24.7% | activity change, negative = inhibition [3] -12.9% | activity, negative = inhibition [4] -3.32% | Potency [5] > 9.22 µM | Potency [6] > 46 µM | Potency [7] | Potency [13] | Potency [8] | Potency [9] | Potency [10] | Potency [11] | outcome [12]

FC(F)(F)c1ccccc1-c1cncnc1-n1ccnc1
inactive: Potency [1] > 11.4 µM | activity change, negative = inhibition [2] -6.84% | activity change, negative = inhibition [3] -7.53% | activity, negative = inhibition [4] 3.29% | Potency [5] > 46 µM | Potency [6] > 46 µM | Potency [7] | Potency [13] | Potency [8] | Potency [9] | Potency [10] | Potency [11] | outcome [12]

Cn1c(=O)c(-c2cc(F)cc(F)c2)nc2cnc(Nc3ccccc3)nc21
inactive: Potency [1] > 11.4 µM | activity change, negative = inhibition [2] -3.31% | activity change, negative = inhibition [3] 6.94% | activity, negative = inhibition [4] 4.13% | Potency [5] > 9.22 µM | Potency [6] > 46 µM | Potency [7] | Potency [13] | Potency [8] | Potency [9] | Potency [10] | Potency [11] | outcome [12]

Cn1c(=O)c(CCc2ccccc2)nc2cnc(N3CCOCC3)nc21
inactive: Potency [1] > 11.4 µM | activity change, negative = inhibition [2] -10.6% | activity change, negative = inhibition [3] 10.9% | activity, negative = inhibition [4] 1.67% | Potency [5] > 9.22 µM | Potency [6] > 46 µM | Potency [7] | Potency [13] | Potency [8] | Potency [9] | Potency [10] | Potency [11] | outcome [12]

Cn1c(=O)c(-c2ccc(F)cc2)nc2cnc(Nc3ccccc3)nc21
inactive: Potency [1] > 11.4 µM | activity change, negative = inhibition [2] 4.86% | activity change, negative = inhibition [3] -9.42% | activity, negative = inhibition [4] -5.13% | Potency [5] > 9.22 µM | Potency [6] > 46 µM | Potency [7] | Potency [8] | Potency [9] | Potency [10] | Potency [11] | outcome [12]

COc1ncc2nc(-c3cn(C)c4ccccc34)c(=O)n(C[C@H]3CCCO3)c2n1
inactive: Potency [1] > 11.4 µM | activity change, negative = inhibition [2] -6.51% | activity change, negative = inhibition [3] 3.98% | activity, negative = inhibition [4] -5.17% | Potency [5] > 9.22 µM | Potency [6] > 46 µM | Potency [7] | Potency [8] | Potency [9] | Potency [10] | Potency [11] | outcome [12]

COc1ccc(CNc2nc(-c3c(C)noc3C)nc3ccccc23)c(OC)c1
inactive: Potency [1] > 2.29 µM | activity change, negative = inhibition [2] 5.92% | Potency [5] > 46 µM | Potency [6] > 46 µM | Potency [7] | Potency [16] | Potency [8] | Potency [9] | Potency [10] | outcome [12]
active: Potency [14] 0.794 µM | Potency [15] 2.51 µM | Potency [17] 3.16 µM

O=c1c(-c2ccc(Cl)cc2)nc2cnc(Nc3ccccc3)nc2n1C1CC1
inactive: Potency [1] > 11.4 µM | activity change, negative = inhibition [2] -1.39% | activity change, negative = inhibition [3] -9.46% | activity, negative = inhibition [4] -0.41% | Potency [5] > 9.22 µM | Potency [6] > 46 µM | Potency [7] | Potency [13] | Potency [8] | Potency [9] | Potency [10] | Potency [11] | outcome [12]

Cc1ccccc1-c1cc(N2CCNCC2)ncn1
inactive: Potency [1] > 11.4 µM | activity change, negative = inhibition [2] 8.27% | activity change, negative = inhibition [3] 15.7% | activity, negative = inhibition [4] 8.55% | Potency [5] > 46 µM | Potency [6] > 46 µM | Potency [7] | Potency [13] | Potency [8] | Potency [9] | Potency [10] | Potency [11] | outcome [12]

COc1ccc2[nH]cc(CCNc3ccnc(-c4cccc(C#N)c4)n3)c2c1
active: Potency [8] 12.6 µM | Potency [9] 12.6 µM | Potency [10] 8.91 µM
inactive: Potency [1] > 11.4 µM | activity change, negative = inhibition [2] -12.9% | activity change, negative = inhibition [3] 23.2% | activity, negative = inhibition [4] -8.5% | Potency [5] > 46 µM | Potency [6] > 46 µM | Potency [7] | Potency [13] | Potency [11] | outcome [12]

CN(C)c1ncc2nc(-c3ccc(Cl)cc3)c(=O)n(C)c2n1
active: Potency [14] 1.58 µM
inactive: Potency [1] > 11.4 µM | activity change, negative = inhibition [2] 24.8% | Potency [5] > 9.22 µM | Potency [6] > 46 µM | Potency [13] | Potency [8] | Potency [9] | Potency [10] | Potency [11] | outcome [12]

Cc1cnc(CNc2nc(-c3c(C)noc3C)nc3ccccc23)cn1
inactive: Potency [1] > 11.4 µM | activity change, negative = inhibition [2] 9.21% | activity change, negative = inhibition [3] 15% | activity, negative = inhibition [4] -4.92% | Potency [5] > 46 µM | Potency [6] > 46 µM | Potency [7] | Potency [8] | Potency [9] | Potency [10] | Potency [11] | outcome [12]

Source: PubChem BioAssay (NCATS)
